About 7,000 (2%) of roughly 350,000 compounds were called active. Rule as the data show it: active = activation above about 40%; inconclusive = no clear call, values can overlap the other calls; inactive = below that. Shown is part of a subset that was picked to be rich in actives.

The values below come from PubChem BioAssay AID602393 (Broad Institute, 2012).

The experiment in a line: raisers of Bmi1 knock-in reporter signal – mouse ES cells, Bmi1 luciferase knock-in, single point, esBAF inhibitor project, primary screen (AID 602393).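 Also: 0% = median of the plate's neutral control wells and 100% = double that signal; a rise in the Bmi1 reporter signal indicates esBAF inhibition.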 The following applies: 24 h, at 12.5 µM, stronger effect = higher value.
As for `CN(C)C(=O)Oc1ccc2c(c1)O/C(=C\c1ccccc1)C2=O`, the reporter increase is 46.6% (active).

On to `S=C(NCCc1ccccc1)N1Cc2cc(N3CCOCC3)ccc2-n2nncc2C1`, for which the reporter increase is 0.039% (inactive).

Regarding `COC(=O)C1=C(c2ccc(OCc3ccccc3)cc2)C[C@@H]2CC[C@H]1N2C(=O)NCc1cccc(F)c1`, the reporter increase was 3.43% (inactive).

`N#Cc1cccc(-c2ccc([C@H]3[C@@H](CO)N4CCCCN(C(=O)Cc5cccnc5)C[C@@H]34)cc2)c1`: the reporter increase was 0.128% (inactive).

Regarding `O=P(OC1=CCCCC1)(c1ccccc1)c1ccccc1`, the reporter increase was -0.107% (inactive).

In the case of `COC(=O)[C@H]1[C@H](CO)[C@H]2Cn3c(cccc3=O)[C@H]2N1CC1CC1`, the reporter increase was 0.469% (inactive).

On to `CC(C)(C)c1ccc(OC(=O)N2CCCCC2)cc1`, for which the reporter increase was 91.1% (active).

Regarding `C[C@H](CO)N1C[C@H](C)[C@H](CN(C)C(=O)Oc2ccc3ccccc3c2)OCc2cnnn2CCCC1=O`, the reporter increase was 2.57% (inactive).

Regarding `O=C(NC1CCCCC1)N1Cc2cc(N3CCCCC3)ccc2-n2nncc2C1`, the reporter increase was 5.49% (inactive).

For `COc1ccc2c(c1)NP(=S)(c1ccccc1)N2` (stereo not given), the reporter increase was 43.7% (active).

For the compound `O=C(O)[C@H]1[C@H](CO)[C@H]2Cn3c(ccc(-c4ccccc4F)c3=O)[C@@H]1N2C(=O)c1cccnc1`, the reporter increase is -1.7% (inactive).

`CSCCC(c1nnnn1C(C)(C)C)N1CCC(n2c(=O)[nH]c3ccccc32)CC1` (stereo not given): the reporter increase was -9.76% (inactive).

Turning to `CN(C)C(=O)Oc1ccc(NC(=O)N2CCOCC2)cc1`, the reporter increase was -0.475% (inactive).

Turning to `CN1CCN(C(=O)COc2ccc(C(C)(C)C)cc2Br)CC1`, the reporter increase is 1.71% (inactive).

Turning to `Cc1cc(C)c2c(c1)NP(=S)(c1ccccc1)N2` (stereo not given), the reporter increase is 7.37% (inactive).
